Screens as filed in PubChem BioAssay.
A selection: hits, their analogues and other compounds. The true share with any hit is near 19%.
DT40 TDP1 no CPT: qHTS for Inhibitors of human tyrosyl-DNA phosphodiesterase 1 (TDP1): qHTS in cells in absence of CPT; DT40 Tdp1-/- hTDP1 cells, no CPT, ATP luminescence, 48 h; 15% of 420,000 active; Potency, µM (highest dose often 46.2 µM), hits mostly inhibitors; note: nearly all actives have a fitted effect of over 55% in size
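DT40 Tdp1-/-;hTDP1 cells, no CPT (DMSO vehicle only), 400 cells/well; compounds pin-transferred; ≥48 hr, 37 °C; CellTiter-Glo 30 min RT dark, luminescence read.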
DT40 TDP1 CPT: growth inhibition of DT40 Tdp1-/-;hTDP1 cells with camptothecin (screen for TDP1 inhibitors); 12% of 420,000 active; chicken DT40 Tdp1-/-;hTDP1 cells + 20 nM CPT, ATP luminescence, 48 h; Potency, µM (series often up to 46.2 µM), usual class: inhibitors; AID 686979; note: nearly all actives have a fitted effect of over 55% in size
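Cell growth measured by CellTiter-Glo luminescence after a minimum 48 h, 37 C compound exposure with 20 nM CPT in Tdp1-knockout DT40 cells stably expressing hTDP1, seeded 400/well; qHTS titration format.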
HT1080 IDH1KD tx: HT-1080 IDH1 knockdown cell toxicity (counter line) | HT-1080 IDH1 knockdown viability, ATP luminescence, 48 h | Potency, µM (top dose mostly 46.1 µM), actives largely listed as cytotoxic | 2% of 360,000 active
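HT-1080-IDH1KD cells (IDH1 knocked down), 750/well in RPMI with 5% FBS, treated with compound 48 h at 37 degrees C. Viability by CellTiter-Glo luminescence, normalised to DMSO and no-cell wells; concentration-response curves classed.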
IL1B secr inh: inflammasome signaling inhibition, IL-1 beta readout; THP-1 LPS/ATP IL-1B secretion, AlphaLISA, 16 h; active compounds read low; AID 743279; activity change, % at 57.5 µM; 4.7% of 360,000 active; in the data active = activity change below about -50%; inconclusive = mostly about -30% to -49%
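THP-1 cells pretreated 1 hr with compounds (up to 57.5 uM final), then stimulated with LPS (250 ng/mL final) plus ATP (1.25 mM final); secreted IL-1B measured by AlphaLISA after 16 hr, decreased signal indicating inhibition.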
HT1080-NT tox: kills 2HG-producing HT-1080-NT fibrosarcoma cells | HT-1080-NT fibrosarcoma viability, CellTiter-Glo ATP luminescence, 48 h | Potency, µM (titrated, usually from 46.1 µM), actives largely listed as cytotoxic | 1.6% of 360,000 active | AID 686970;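 note: NT is the 2HG producing partner of a matched IDH1 knockdown line; nearly all actives have a fitted effect of over 55% in size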
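A 48-hour cytotoxicity screen used HT-1080-NT cells plated 2 hours before compound delivery. ATP-based CellTiter-Glo luminescence measured viability, normalized to DMSO and no-cell controls.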
ELG1 DNA repair: inhibitors of ELG1-dependent DNA repair in HEK293T cells; HEK293T ELG1-luciferase reporter, luminescence, 16 h; DNA damage induced by 5-fluorouridine; Potency, µM (highest dose often 46.1 µM), most hits filed as inhibitors; 2.3% of 330,000 active; note: nearly all actives have a fitted effect of over 55% in size
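Cells (2,000 per well) received 5-fluorouridine plus test compound or DMSO and were incubated 16 hr at 37 °C, 5% CO2. Luciferase activity was read by luminescence 30 min after ONE-Glo addition; signal suppression marked inhibition of damage-induced ELG1 function.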
Hits are given with their value; 0 = inactive; ? = inconclusive; - = not tested or not shown; ! = not confirmed by another sample. Unless noted, calls come from the whole dose curve; as a rule, active = well fitted curve in the direction sought with a large enough effect; inconclusive = small, poorly fitted or top-dose-only effect, or another doubt; inactive = no such curve, though single readings can be large; an effect the other way counts as inactive or inconclusive.

SMILES	DT40 TDP1 no CPT	DT40 TDP1 CPT	HT1080 IDH1KD tx	IL1B secr inh	HT1080-NT tox	ELG1 DNA repair
C/C=C1\COC(C(=O)NCCN2CCCC2)(C(F)(F)F)C=C1C=C1CCCCC1 (stereo not drawn)	20.6µM	18.4µM	0	-77.5	0	-
COC(=O)[C@H](C(C)C)N(Cc1ccccc1)S(=O)(=O)CCNC1CCCC1	?	25.9µM	0	0	0	0
Cc1nc(C)c(-c2csc(Nc3ccc(N)cc3)n2)s1	16.4µM	?	0	0	0	?
COc1ccc(OC)c(S(=O)(=O)N2CCN(c3ncccn3)CC2)c1	15µM	?	0	0	?	?
CC(N)c1csc(Nc2ccc(C(=O)NCCCO)cn2)n1 (stereo not drawn)	0	0	0	0	?	-
CCOC(=O)c1ccc(NC(=O)/C(C#N)=C/c2ccc(OC)cc2)cc1	?	0	-	-	-	-
COc1ccc(S(=O)(=O)n2ccc(C(C)Oc3ccc(-c4ccccc4)c(F)c3)n2)cc1 (stereo not drawn)	18.4µM	25.9µM	?	?	0	?
COc1ccc(CN2CCCC(N3CCN(c4ccc(OC)cc4)CC3)C2)cc1 (stereo not drawn)	0	0	0	0	0	0
Brc1ccc(-c2cc3c(N4CCN(c5ccccc5)CC4)nccn3n2)cc1	0	0	-	-	-	-
CCOC(=O)c1cc2c(=O)n3ccccc3nc2n(Cc2ccco2)c1=NC(=O)c1cccc(Br)c1	?	16µM	-	-	-	-
Cc1ccccc1C(=O)Nc1cc(S(=O)(=O)N2CCCCC2)ccc1N1CCN(C)CC1	0	0	0	0	?	0
COc1ccc(N2CCc3c(C)nc4c(OC)cccc4c32)cc1	2.9µM	4.6µM	3.3µM	-96	3.7µM	?
CCCCn1c(-c2ccsc2)nc2c1c(=O)[nH]c(=O)n2CCC	?	?	0	0	0	?
CC1(C)Cc2c(ccc3ccccc23)/C(=C/C(=O)N2CCCCC2)N1	14.6µM	16.4µM	?	-62.5	?	0
COC(=O)c1scc(-c2ccc(C)cc2)c1S(=O)(=O)N1CCN(c2ccc(C)cc2C)CC1	9.2µM	15µM	-	-	-	-
CSc1ccc(C2NC(=O)c3ccccc3N2)cc1 (stereo not drawn)	16.4µM	10.3µM	9.2µM	0	18.4µM	-
CN(C)S(=O)(=O)c1ccc(N2CCCC2)c(C(=O)Nc2ccccc2N2CCOCC2)c1	?	0	0	0	0	0
COc1cccc(C(=O)NNC(=S)NC2CCCCC2)c1	?	16µM	0	0	0	?
Cc1nc2c(C)cccc2c2c1CCN2c1ccccc1F	21µM	15µM	?	-76	0	0
O=C(Cn1cc[n+](CC(=O)c2ccc(Cl)cc2Cl)c1)c1ccc(Cl)cc1Cl	26µM	?	0	-82	0	?
Cc1ccc2sc(-c3ccc(NC(=O)/C=C\C(=O)O)cc3)nc2c1	0	0	0	?	0	?
CC(C)C(=O)NC(c1ccc(N(C)C)cc1)c1ccc2cccnc2c1O (stereo not drawn)	5.6µM	4µM	-	-	-	-
Cc1ccc2oc(C(=O)Nc3nnc(CC(C)C)s3)cc(=O)c2c1	0	0	-	-	-	-
O=C1[C@@H]2Cc3c([nH]c4ccccc34)CN2C(=O)CN1CCCO	0	0	0	0	0	0
COc1ccc(NC(=O)CN(C)C(=O)CNC(=O)c2ccc3c(c2)OCO3)cc1	0	0	0	0	0	0
SMILES	DT40 TDP1 no CPT	DT40 TDP1 CPT	HT1080 IDH1KD tx	IL1B secr inh	HT1080-NT tox	ELG1 DNA repair
CCN(CC)C(=O)Cn1c(=O)n(CCCCCC(=O)NCc2ccc3c(c2)OCO3)c(=O)c2sccc21	0	?	-	-	-	-
COc1ccc(OC)c(S(=O)(=O)N2CCCC(N3CCN(c4ccccc4)CC3)C2)c1 (stereo not drawn)	26µM	?	0	0	0	?
CCC(=O)N(C)C[C@H]1Oc2cc(Br)ccc2S(=O)(=O)N([C@@H](C)CO)C[C@H]1C	0	0	0	0	0	-
Cc1cccc2c(N)c3c(nc12)N(C)CC3	12µM	8.2µM	0	0	0	0
CCN(CC)c1ccc(/C=C/c2ccncc2)cc1	0.32µM	0.18µM	-	-	-	-
CCN(C(=O)COC(=O)c1ccc(SC)cc1OC)C1CCS(=O)(=O)C1 (stereo not drawn)	0	0	0	0	0	0
CC(C)CC(O)(c1ccccc1)C(CN1CCOCC1)c1ccccc1 (stereo not drawn)	21µM	?	?	0	?	0
COc1cc2c(cc1OC)C(c1cc(-c3cc(Cl)ccc3Cl)oc1C)=NCC2	1µM	1.26µM	-	-	-	-
O=C1CC(N2CCC(O)(c3ccc(Cl)cc3)CC2)C(=O)N1Cc1ccc(N2CCCC2=O)cc1 (stereo not drawn)	15µM	?	0	0	0	?
Cc1cc(NC(=O)COn2nnc3ccc(S(C)(=O)=O)cc32)ccc1Br	16.4µM	?	0	0	0	0
O=C(NNC1=NC2(CCCC2)Cc2ccccc21)c1ccncc1	0	0	0	0	0	0
CCC1CCc2nc3sc(C(=O)Nc4ccc(F)c(F)c4)c(N)c3cc2C1 (stereo not drawn)	0	0	-	-	-	-
COc1ccc(C(=O)N/C(=C/c2cccnc2)C(=O)N2CCN(C)CC2)cc1OC	0	0	0	0	0	0
O=C(c1cc(S(=O)(=O)NCc2ccco2)ccc1Br)N1CCOCC1	0	0	0	0	0	0
COc1ccccc1Sc1nc(-c2ccccc2)ncc1OC	21µM	?	0	0	0	0
Cc1ccc(N2C(=O)CC(N(O)C3CC(=O)N(c4ccc(C)cc4)C3=O)C2=O)cc1 (stereo not drawn)	?	?	0	0	0	0
O=C(/C=C/c1ccccc1)c1ccc2c(c1)OCO2	?	18µM	0	0	0	?
CCN(CC)CCN1C2=C(C(=O)CC(C)(C)C2)C(c2cccc(F)c2)C2=C1CC(C)(C)CC2=O	?	0	0	0	0	0
O=C(O)c1cccc(-c2csc(C(O)c3cccc(Cl)c3)n2)c1 (stereo not drawn)	0	0	0	0	0	-
Cc1cccc(N2CCN(S(=O)(=O)c3ccc4c(c3)NC(=O)C(C)S4)CC2)c1C (stereo not drawn)	?	21µM	?	0	?	0
COc1ccc(NC(=O)c2cc3c(=O)n(Cc4ccco4)ccc3nc2C)cc1	?	0	-	-	-	-
COc1ccc(N(C(=O)c2ccccc2F)S(=O)(=O)c2ccc3c(c2)n(C)c(=O)n3C)cc1	0	0	-	-	-	-
Cc1csc(NC(=O)CSc2nc(=O)[nH]c3c2CCCC3)n1	0	0	0	0	0	0
